# Measurements from PubChem BioAssay AID2061324 (National Center for Advancing Translational Sciences (NCATS), 2025).
# Results filed as inconclusive are left out. Active and inactive are the calls of the source. Calls come from the whole dose curve; as a rule, active = well fitted inhibition curve with a large enough effect; inconclusive = small, poorly fitted or top-dose-only effect; inactive = flat fitted curve, though single readings scatter. Square brackets hold non-standard residues; d marks the D form. Peptide text beside a SMILES is read from it. Dolaproine = CO[C@@H]([C@@H]1CCCN1)[C@@H](C)C(=O)O; Dil = CC[C@H](C)[C@H](NC)[C@@H](CC(=O)O)OC; NMeV = CN[C@H](C(=O)O)C(C)C
# Test: Identification of antibody-drug conjugate (ADC) payloads which are substrates of ATP-binding cassette drug efflux transporters: ABCG2-HEK293-pcDNA cell line
# Details: ABCG2-HEK293 transfected cells viability, CellTiter-Glo, 48 h
# Description: Antibody-drug conjugates (ADCs) feature an antibody recognizing a specific protein joined to a potent toxic payload. Numerous antibody-drug conjugates have received FDA approval; however, clinical resistance arises. Resistance mechanisms include decreased expression or mutation of the antibody target, impaired payload release, or increased expression of ATP-binding cassette (ABC) efflux transporters associated with multidrug resistance. We therefore sought to characterize the interaction of ABC multidrug transporters with ADC payloads. We performed a high-throughput screen with 27 common ADC payloads using cells lines expressing ABC transporters P-glycoprotein (P-gp, encoded by ABCB1) or ABCG2 (encoded by ABCG2). Confirmatory assays were also performed using cells transfected to express P-gp, ABCG2, or MRP1 (encoded by ABCC1). Several commonly used ADC payloads were substrates of P-gp, including calicheamicin gamma1, monomethyl auristatin E, DM1, and DM4. All the pyrrolobenzodiazepines tested - SJG136, SGD-1882, SG2057, and SG3199 - were substrates of P-gp, ABCG2, and MRP1. […] These findings highlight the risk of transporter-mediated resistance with certain ADC payloads and underscore the importance of selecting payloads that evade ABC transporter recognition in future ADC development.
# HEK-293 cells were transfected with empty vector (pcDNA) or vector containing the human ABCB1 (MDR-19), ABCG2 (R-5), or ABCC1 gene (MRP1) and were maintained in EMEM with 2 mg/mL G418 added to maintain transporter expression. The HeLa derivative KB-3-1 and the P-gp overexpressing KB-8-5-11 subline were maintained in DMEM; KB-8-5-11 additionally received 100 ng/mL colchicine. H460 parental cells were obtained from the Division of Cancer Treatment and Diagnosis Tumor Repository, National Cancer Institute at Frederick, MD and were cultured in RPMI. The ABCG2 expressing subline H460 MX20 was generated by selecting H460 cells in 20 nM mitoxantrone. Media in all cases was supplemented with 10% FBS and 1% penicillin-streptomycin. We explored 27 common ADC payloads, in two orthogonal, paired cell line sets-a drug selected and transfected set for each transporter--to identify substrates of the ABC transporters P-gp and ABCG2. Compounds were sourced from Levena Biopharma (San Diego, CA), Selleck Chem (Houston, TX), ChemieTek (Indianapolis, IN), or Microsource Discovery Systems (Gaylordsville, CT). Screening was performed as previously described. Briefly, cells were plated at a density of 500 cells/well in 1536 well plates with compounds added using a 1536-head pin tool (Kalypsys, San Diego CA). Cells were incubated with cytotoxic drugs and processed with CellTiter Glo reagent (Promega, Madison, WI) to determine viability after 48 hours. P-gp substrates were identified by comparing compound activity between paired sets of low-expressing (sensitive) and over-expressing (resistant) cell lines.
row,SMILES,Potency
1,CCN(C(C)=O)[C@H]1CO[C@@H](O[C@H]2[C@H](O[C@H]3C#C/C=C\C#C[C@]4(O)CC(=O)C(NC(=O)OC)=C3/C4=C\CSSSC)O[C@H](C)[C@@H](NO[C@H]3C[C@H](O)[C@H](SC(=O)c4c(C)c(I)c(O[C@@H]5O[C@@H](C)[C@H](O)[C@@H](OC)[C@H]5O)c(OC)c4OC)[C@@H](C)O3)[C@@H]2O)C[C@@H]1OC,2.7 nM (active)
2,COc1cc2cc(c1Cl)N(C)C(=O)C[C@H](O)[C@]1(C)O[C@H]1[C@H](C)C1C[C@@](O)(NC(=O)O1)[C@H](OC)/C=C/C=C(\C)C2,4750 nM (active)
3,CN(C)CCOc1ccc2[nH]c(C(=O)N3C[C@@H](CCl)c4c3cc(O)c3ccccc43)cc2c1,0.8 nM (active)
4,COc1cccc2c1C(=O)c1c(O)c3c(c(O)c1C2=O)C[C@@](O)(C(=O)CO)C[C@@H]3O[C@H]1C[C@H]2[C@H](O[C@@H]3[C@@H](OC)OCCN32)[C@H](C)O1,0.2 nM (active)
5,CC[C@]1(O)CC2CN(CCc3c([nH]c4ccccc34)[C@@](C(=O)OC)(c3cc4c(cc3OC)N(C)[C@H]3[C@@](O)(C(=O)OC)[C@H](OC(C)=O)[C@]5(CC)C=CCN6CC[C@]43[C@@H]65)C2)C1 (stereo partly specified),300 nM (active)
6,CC[C@H](C)[C@@H]([C@H](N)CC(=O)N1CCC[C@H]1[C@H](OC)[C@@H](C)C(=O)N[C@@H](Cc1ccccc1)c1nccs1)N(C)C(=O)[C@@H](NC(=O)[C@H](C(C)C)N(C)C)C(C)C,6 nM (active)
7,CC(C)(C)OC(=O)Nc1ccc2[nH]c(C(=O)N3C[C@@H](CCl)c4c3cc(O)c3ccccc43)cc2c1,16.9 nM (active)
8,Cc1nc(Nc2ncc(C(=O)Nc3c(C)cccc3Cl)s2)cc(N2CCN(CCO)CC2)n1,4750 nM (active)
9,COC(=O)c1cc2c3c(cc(O)c2[nH]1)N(C(=O)c1cc2cc(OC)c(OC)c(OC)c2[nH]1)CC3CCl (stereo unspecified),3.4 nM (active)
10,CC[C@H](C)[C@@H]([C@@H](CC(=O)N1CCC[C@H]1[C@H](OC)[C@@H](C)C(=O)N[C@@H](Cc1ccccc1)C(=O)O)OC)N(C)C(=O)[C@@H](NC(=O)[C@@H](NC)C(C)C)C(C)C (H-[NMeV]V[Dil][Dolaproine]F-OH),3360 nM (active)
11,CCN[C@H]1CO[C@@H](O[C@H]2[C@H](O[C@H]3C#C/C=C\C#C[C@]4(O)CC(=O)C(NC(=O)OC)=C3/C4=C\CSSSC)O[C@H](C)[C@@H](NO[C@H]3C[C@H](O)[C@H](SC(=O)c4c(C)c(I)c(O[C@@H]5O[C@@H](C)[C@H](O)[C@@H](OC)[C@H]5O)c(OC)c4OC)[C@@H](C)O3)[C@@H]2O)C[C@@H]1OC,1.1 nM (active)
